Source: PubChem BioAssay (National Center for Advancing Translational Sciences (NCATS))
Marburg entry inh – qHTS for inhibitors of binding or entry into cells for Marburg Virus. Marburg virus pseudotyped entry inhibition, cell reporter. Potency, µM (top dose mostly 37.8 µM), without a hit: at the highest dose activity change, negative = inhibition, hits mostly inhibitors. 1.8% of 300,000 active; calls by dose curve; tested in HEK293 cells; note: potency is the fitted concentration of half-maximal effect; % is set by controls: 0 for no effect and ±100 for the full control effect
Lassa entry inh – qHTS for Inhibitors of binding or entry into cells for Lassa Virus; Lassa virus pseudotype entry inhibition, cell reporter; Potency, µM (titrated, usually from 37.9 µM), inactives show at the top dose activity change, negative = inhibition, hits mostly inhibitors; 1.2% of 300,000 active; calls by dose curve; tested in HEK293 cells; note: potency is the fitted concentration of half-maximal effect; % is set by controls: 0 for no effect and ±100 for the full control effect; nearly all actives have a fitted effect of over 50% in size
SARS PLpro yeast – qHTS of Yeast-based Assay for SARS-CoV PLP; S. cerevisiae expressing SARS-CoV PLpro, growth rescue; AID 485353, 2010; 0.19% of 330,000 active; Potency, µM (highest dose often 32.9 µM), for the others: top-dose activity, positive = growth rescue, most hits filed as activators; calls by dose curve; note: potency is the fitted concentration of half-maximal effect; 0% is about no effect; nearly all actives have a fitted effect of over 55% in size
HCV inhibitor – qHTS Assay for Inhibitors of Hepatitis C Virus (HCV). Huh7.5.1 HCVcc-Cre infection, luciferase reporter, 44 h. Potency, µM (titrated, usually from 41.8 µM), without a hit: at the top dose activity change, negative = inhibition, actives largely listed as inhibitors. 3.4% of 340,000 active; active = well fitted inhibition curve with a large enough effect; inconclusive = small, poorly fitted or top-dose-only effect, or another doubt; inactive = no such curve, though single readings can be large or run the other way; note: potency is the fitted concentration of half-maximal effect; % is set by controls: 0 for no effect and ±100 for the full control effect
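After 44 h co-culture of compound, cells and HCVcc-Cre (~0.5 moi), substrate is added for 15 min at room temperature and luciferase measured over 15 sec. Cells were seeded at 1,000/well and pre-cultured 4 h.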
FMDV inh – High Throughput Screening for Foot and Mouth Disease Virus Antivirals; AID 1159524, 2015; Potency, µM (highest dose often 57.9 µM), for the others: at the highest dose activity change, negative = inhibition, hits mostly inhibitors; FMDV antiviral cell-based qHTS; 1.2% of 410,000 active; calls by dose curve; tested in HEK293T cells; note: read-out not given here; potency is the fitted concentration of half-maximal effect; % is set by controls: 0 for no effect and ±100 for the full control effect; nearly all actives have a fitted effect of over 45% in size
HCMV inh – qHTS Assay for inhibitors of the human cytomegalovirus (HCMV) | activity change, negative = inhibition, % at 57.5 µM | AID 1259415, 2018 | HFF cells, HCMV-luciferase reporter, 72 h; hits give low values | 4.5% of 410,000 active; in the data active = activity change below about -60%; inconclusive = no clear call, values can overlap the other calls; inactive = above about -39%; note: % is set by controls: 0 for no effect and ±100 for the full control effect
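Two-dose cell screen: HFF monolayers treated with compounds and infected with luciferase-expressing HCMV at 1 PFU/cell, 72 h at 37C, then lysed for luciferase measurement.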
* marks the source's active call; other numbers are inactive results; ? = inconclusive; / = no result shown; ! = a repeat was not active; [ ] = dose if it differs, or a comment. Only some compounds are listed: those with a hit (about 8% of all), similar ones and a draw of the others.

SMILES | Marburg entry inh | Lassa entry inh | SARS PLpro yeast | HCV inhibitor | FMDV inh | HCMV inh
CC(C)NC(=O)NC(=O)COC(=O)c1c2c(nc3ccccc13)CCC2 | ? | / | 0% | 4.5µM* | 11µM* | ?
COc1ccc(OC)c(CCNC(=O)c2cc3c(=O)n(C)c4ccccc4c3n2C)c1 | 13%[46.1 µM] | ? | / | / | ? | -105*
Cc1c(N2C(=O)/C(=C\C3CC=CCC3)SC2=S)c(=O)n(-c2ccccc2)n1C (stereo not drawn) | ? | 3% | -2% | -13% | 25µM* | 40
Cc1csc(SCC(=O)Nc2cccc(C)c2C)n1 | 12% | 2% | 0% | -1% | 2% | -64*
CC(C)(C)c1ccc(C(=O)NCc2cccnc2)cc1 | 26% | ? | -7% | -8% | 20% | 67
Cc1cc(C)cc(CO[C@H]2C=C[C@@H](c3ccccc3)O[C@H]2CO)c1 | -24%[14.2 µM] | / | / | / | / | /
CCOC(=O)c1c(C)n(C)c2ccc(O)cc12 | / | / | / | / | / | -2
C=CCOc1ccc(CNC(C)(C)C)cc1OC | -10% | -3% | 1% | -1% | -8% | -1
Cc1nc2c(c(C)nn2-c2ccccc2)c(C)c1CCC(=O)Nc1ccc(F)cc1 | -8%[46.1 µM] | 25%[46.1 µM] | / | / | ? | -30
COC1CCC(C2CC(=O)C3=C(CCCC3)O2)CC1 (stereo not drawn) | 44% | / | / | / | / | /
COc1cccc(N2CCN(CC(=O)NC3=Nc4ccccc4N=C(C)C3c3ccccc3)CC2)c1 (stereo not drawn) | ? | ? | -2% | ? | -25% | 1
COC(=O)c1ccccc1-c1cc(C)cc2c1OC(CNC(=O)c1cnc(C)cn1)C2 (stereo not drawn) | / | / | / | / | 15% | /
CCOC(=O)N1CCN(C(=O)CSCC(=O)Nc2nc(-c3cccs3)cs2)CC1 | 0% | -6% | 6% | 13µM* | 14µM* | 29
CCC(CC)C(=O)Nc1cccc(C(=O)Nc2ccc(S(=O)(=O)Nc3ccc(C)cc3)cc2)c1 | ? | ? | 7% | 16µM* | ? | -97*
COc1ccc(C(=O)c2sc(Nc3cccc(OC)c3)c(C(=O)Nc3cccc(C)c3C)c2N)cc1 | 21µM* | ? | 7% | -24% | -10% | -70*
CCN(CC)S(=O)(=O)c1ccc(-c2nnc(SCC(=O)N3c4ccccc4CC3C)n2CC)cc1 (stereo not drawn) | ? | ? | 21% | ? | 20µM* | ?
COc1cc2c(cc1NC(=O)CN(C)Cc1cccc(OC)c1OC)oc1ccccc12 | ? | -16% | -49% | 3.5µM* | -1% | -25
c1ccc(C(c2ccccc2)N2CCC3(CCNCC3)CC2)cc1 | / | / | / | / | -18% | /
CCOC(=O)c1ccc(NC(=O)c2nc(S(=O)(=O)Cc3ccccc3)ncc2Cl)cc1 | 11µM* | ? | 1% | 10µM* | 35µM* | -99*
CN1CCN(S(=O)(=O)c2ccc(C(=O)Nc3ccccc3)cc2)CC1 | 18% | 0% | 6% | 18% | 17% | 19
CCSc1ccccc1C(=O)N1CCN(c2ccc([N+](=O)[O-])cc2)CC1 | ? | ? | -1% | 10µM* | ? | -30
COC(=O)c1cc2c(c3c4ccccc4n(S(=O)(=O)c4ccc(C)cc4)c13)C(=O)N(Cc1ccccc1)C2 | / | / | / | / | / | -7
CCOc1ccc(-n2c(C)cc(/C=N/NC(=O)C(N)=O)c2C)cc1 | 1%[46.1 µM] | -20% | -2% | ? | 2% | -16
Cc1sc2c(c1C)c(=O)n(-c1cccc(C(F)(F)F)c1)c(=O)n2Cc1ccc(F)cc1 | -14%[46.1 µM] | 10%[46.1 µM] | / | / | -11% | 3
